Each structure is given as a SMILES string. Records with an inconclusive call do not appear. Calls of active or inactive are those of the source. Rule for the calls: active = hit-call score of the fitted dose curve at least 0.9, where 1 is the maximum; inconclusive = response in the unintended direction; inactive = score below 0.9.

The target of this test is human Thyroid Receptor alpha (THRa1), THRA (gene 7067) (UniProt P10827). Put plainly: ATG_THRa1_TRANS: Attagene TRANS-FACTORIAL HepG2 Assay for human Thyroid Receptor alpha (THRa1) (AID 2283014). As to the method: ATG_TRANS is a cell-based, multiplexed-readout assay that uses HepG2, a human liver cell line, with measurements taken at 24 hours after chemical dosing in a 24-well plate.ATG_THRa1_TRANS is one of 30 assay component(s) measured or calculated from the ATG_TRANS assay. It is designed to make measurements of mRNA induction, a form of inducible reporter, as detected with fluorescence intensity signals by Reverse transcription polymerase chain reaction (RT-PCR) and Capillary electrophoresis technology.Data from the assay component ATG_THRa1_TRANS was analyzed into 1 assay endpoint. This assay endpoint, ATG_THRa1_TRANS, was analyzed in the positive analysis fitting direction relative to DMSO as the negative control and baseline of activity. Using a type of inducible reporter, measures of mRNA for gain-of-signal activity can be used to understand the reporter gene at the transcription factor-level as they relate to the gene THRA. Furthermore, this assay endpoint can be referred to as a primary readout, because this assay has produced multiple assay endpoints where this one serves a reporter gene function. To generalize the intended target to other relatable targets, this assay endpoint is annotated to the nuclear receptor intended target family, where the subfamily is non-steroidal.
human Thyroid Receptor alpha (THRa1), THRA (gene 7067), sequence (P10827 whole entry, looked up): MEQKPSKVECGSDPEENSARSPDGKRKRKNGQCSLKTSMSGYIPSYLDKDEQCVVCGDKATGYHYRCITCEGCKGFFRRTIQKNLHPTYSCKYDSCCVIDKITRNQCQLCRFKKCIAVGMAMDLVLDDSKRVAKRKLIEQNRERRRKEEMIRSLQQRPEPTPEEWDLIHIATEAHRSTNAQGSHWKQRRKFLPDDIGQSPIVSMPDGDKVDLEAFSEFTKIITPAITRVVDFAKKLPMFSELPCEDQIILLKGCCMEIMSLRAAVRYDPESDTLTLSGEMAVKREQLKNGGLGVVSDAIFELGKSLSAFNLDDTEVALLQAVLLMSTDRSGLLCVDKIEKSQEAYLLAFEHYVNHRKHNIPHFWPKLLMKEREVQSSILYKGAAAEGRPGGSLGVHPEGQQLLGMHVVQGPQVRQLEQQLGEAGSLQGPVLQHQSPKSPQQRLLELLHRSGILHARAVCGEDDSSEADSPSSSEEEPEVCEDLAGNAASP
Human liver HepG2 cells are transiently transfected with multiple reporter transcription units (MRTUs) in 6-well plates using FuGene 6 reagent (Roche; 3 ml FuGene/1 mg DNA). The MRTU constructs are regulated by a cis-regulating element (promoter). […] A major difference between the CIS and TRANS system is that in CIS activities of endogenous TFs are measured, whereas the TRANS assay evaluates changes in activities of exogenous, chimeric NR-Gal4 proteins. […] At the end of 24 hour incubation, total RNA was isolated using TriZol reagent (Invitrogen). The isolated RNA is then reverse-transcribed using oligo(dT) primer and Mo-MLV reverse transcriptase (Invitrogen) with DNAse I (Ambion) treatment for 30 min. The one-tenth of the produced cDNA was amplified by PCR using Taq DNA polymerase (Invitrogen) and two reporter sequence-specific primers. The PCR products were fluorescently labeled by primer extension with 6-arboxyfluorescein (6-FAM) 5'-labeled reporter sequence-specific primer (2 min at 95 C, 20 s at 68 C and 10 min at 72 C) and these products were digested with 5U of HpaI (New England Biolabs) for 2h at 37 C. The fragments were purified using Qiaquick PCR columns (Qiagen), analyzed on an ABI 3130xL genetic analyzer (Applied Biosystems) with peak positions identified by using a set of X-rhodamine (ROX)-labeled MapMarker1000 molecular weight standards (BioVentures). The raw capillary electrophoresis data was processed using Attagraph software (Attagene).
Take `COP(=S)(OC)Oc1ccc([N+](=O)[O-])c(C)c1`: the outcome was inactive. The entry for `CCCCOCN(C(=O)CCl)c1c(CC)cccc1CC` is “inactive”; for `CC(C)N1C(=O)N(c2ccccc2)CSC1=NC(C)(C)C` it is “inactive”.

Take `CNC(=O)Oc1cccc2ccccc12`: the result was inactive. The entry for `COc1cc(Cl)c(OC)cc1Cl` is “inactive”; for `CCOc1nc(C(Cl)(Cl)Cl)ns1` it is “inactive”. On to `CCNC(=O)NC(=O)C(C#N)=NOC`, for which the call was inactive. For `Clc1cccc(C(Cl)(Cl)Cl)n1`, the compound was classed as inactive. For `CCC(C)n1c(=O)[nH]c(C)c(Br)c1=O` (stereo not given), the outcome was inactive. In the case of `COC(=O)N(C(=O)N1CO[C@@]2(C(=O)OC)Cc3cc(Cl)ccc3C2=N1)c1ccc(OC(F)(F)F)cc1`, the compound was called inactive. Regarding `N#Cc1c[nH]cc1-c1cccc2c1OC(F)(F)O2`, the outcome was inactive.

On to `CC(C)=CC1C(C(=O)OCc2coc(Cc3ccccc3)c2)C1(C)C` (stereo not given), for which the call was inactive. The result for `Nc1cnn(-c2ccccc2)c(=O)c1Cl` reads “inactive”; that for `C=CCOC(=O)C(C)(C)OC(=O)c1cc(-n2c(=O)cc(C(F)(F)F)n(C)c2=O)ccc1Cl`, “inactive”.

Regarding `COCC(C)N(C(=O)CCl)c1c(C)csc1C` (stereo not given), the outcome was inactive. With `CCCN(CC)CC1COC2(CCC(C(C)(C)C)CC2)O1` (stereo not given), the compound was classed as inactive.

Regarding `CCN(CC)c1nc(C)cc(OP(=S)(OC)OC)n1`, the compound was classed as inactive. Regarding `COP(=S)(OC)SCn1nnc2ccccc2c1=O`, the compound was classed as inactive.

Regarding `CC(C)(C)C(=O)C(Oc1ccc(Cl)cc1)n1cncn1` (stereo not given), the compound was classed as inactive. With `CO/N=C(/C1=NOCCO1)c1ccccc1Oc1ncnc(Oc2ccccc2Cl)c1F`, the result was inactive. With `CN/C(=N\[N+](=O)[O-])NCc1cnc(Cl)s1`, the compound was called inactive. The entry for `Cc1nc(N(C)C)nc(OC(=O)N(C)C)c1C` is “inactive”; for `COP(=O)(OC)O/C(C)=C/C(=O)N(C)C` it is “inactive”. The entry for `CCOP(=S)(OCC)Oc1nc(Cl)n(C(C)C)n1` is “inactive”. Take `COC(=O)NC(=S)Nc1ccccc1NC(=S)NC(=O)OC`: the compound was classed as inactive.

As to `CCOC(=O)C(C)OC(=O)c1cc(Oc2ccc(C(F)(F)F)cc2Cl)ccc1[N+](=O)[O-]` (stereo not given), the call was inactive. The entry for `Nc1c(Cl)c(Cl)nc(C(=O)O)c1Cl` is “inactive”; for `CCOc1nc(F)cc2nc(S(=O)(=O)Nc3c(Cl)cccc3Cl)nn12` it is “inactive”. In the case of `CN=C=S`, the result was inactive.

With `COCc1cnc(C2=NC(C)(C(C)C)C(=O)N2)c(C(=O)O)c1` (stereo not given), the compound was classed as inactive. With `O=C(O)c1c(Cl)ccc2cc(Cl)cnc12`, the call was inactive. The entry for `O=C1C2CC=CCC2C(=O)N1SC(Cl)(Cl)Cl` (stereo not given) is “inactive”. Regarding `CC1(C)C(C(=O)OC(C#N)c2cccc(Oc3ccccc3)c2)C1(C)C` (stereo not given), the call was inactive. For the compound `CC(C)Oc1cccc(NC(=O)c2ccccc2C(F)(F)F)c1`, the result was inactive. For `N#Cc1c(Cl)cccc1Cl`, the call was inactive. `CS(=O)(=O)c1ccc(C(=O)C2C(=O)CCCC2=O)c([N+](=O)[O-])c1`: the outcome was inactive. The entry for `Cc1cnc(C2=NC(C)(C(C)C)C(=O)N2)c(C(=O)O)c1` (stereo not given) is “inactive”; for `O=C(Nc1ccccc1-c1ccc(Cl)cc1)c1cccnc1Cl` it is “inactive”.

As to `CC(C)Nc1nc(Cl)nc(NC(C)C)n1`, the outcome was inactive. `Cc1c(COC(=O)[C@@H]2[C@H](/C=C(\Cl)C(F)(F)F)C2(C)C)cccc1-c1ccccc1`: the compound was called inactive.

For the origin of these results see PubChem BioAssay (EPA / NIEHS).
